Measured values taken from article PMC7862700, “An all-to-all approach to the identification of sequence-specific readers for epigenetic DNA modifications on cytosine”.

What was measured:
Assay in all cases: DAPPL (digital affinity profiling via proximity ligation, sequencing); 10 mM Tris-HCl pH 7.5, 50 mM NaCl, 1 mM DTT, 4% glycerol, room temperature, 30 min; GST-TFs on glutathione beads, 16-mer random dsDNA library, 0.1% formaldehyde crosslink after washing; high values mean tight binding
FLI1 = target: T1, FLI1 (Homo sapiens, UniProt Q01543 1-452); details: protein: recombinant; tags: N-terminal GST; dsDNA, one strand shown
T1 sequence: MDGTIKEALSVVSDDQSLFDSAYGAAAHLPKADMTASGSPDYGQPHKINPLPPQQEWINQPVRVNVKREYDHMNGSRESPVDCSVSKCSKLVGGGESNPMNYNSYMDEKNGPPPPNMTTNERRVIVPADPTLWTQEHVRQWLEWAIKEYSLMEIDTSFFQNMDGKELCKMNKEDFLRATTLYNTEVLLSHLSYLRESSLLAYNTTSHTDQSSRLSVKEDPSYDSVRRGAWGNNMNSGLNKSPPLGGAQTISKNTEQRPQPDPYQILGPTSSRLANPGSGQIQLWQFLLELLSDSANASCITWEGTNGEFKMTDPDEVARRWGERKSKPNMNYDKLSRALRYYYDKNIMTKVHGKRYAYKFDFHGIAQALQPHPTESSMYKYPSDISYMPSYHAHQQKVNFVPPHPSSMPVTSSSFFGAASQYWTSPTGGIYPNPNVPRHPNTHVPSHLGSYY
Outline: (§1)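 The binding signal reported is, for every hexamer, its read frequency for a factor over its read frequency for the tag-only sample. Reads came from pools of yeast-expressed, GST-fused human transcription factors on glutathione beads, barcoded with DNA and mixed with that sample, which were incubated with 200 nmole of a random double-stranded 16-mer DNA library in Tris/NaCl/DTT/glycerol buffer at room temperature for 30 min. After washing, the pools were crosslinked with 0.1% formaldehyde, proximity-ligated with BsaI/T4 ligase for 1 h at 37 °C, PCR-amplified and sequenced on an Illumina NextSeq500.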

GABPA = target: T2, GABPA (Homo sapiens, UniProt Q06546 1-454); details: protein: recombinant; tags: N-terminal GST; dsDNA, one strand shown
T2 sequence: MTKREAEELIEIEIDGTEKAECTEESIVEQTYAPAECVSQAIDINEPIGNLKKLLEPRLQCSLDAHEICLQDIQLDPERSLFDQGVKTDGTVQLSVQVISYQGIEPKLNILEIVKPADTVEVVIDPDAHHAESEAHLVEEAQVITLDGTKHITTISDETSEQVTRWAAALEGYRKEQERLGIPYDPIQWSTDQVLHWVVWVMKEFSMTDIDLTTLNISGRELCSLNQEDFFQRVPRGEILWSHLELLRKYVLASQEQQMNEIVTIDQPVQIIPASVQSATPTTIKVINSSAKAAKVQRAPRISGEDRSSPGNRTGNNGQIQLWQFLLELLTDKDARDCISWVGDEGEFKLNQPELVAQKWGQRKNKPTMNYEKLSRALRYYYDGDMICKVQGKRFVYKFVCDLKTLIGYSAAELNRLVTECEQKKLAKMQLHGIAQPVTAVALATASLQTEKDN
Outline: as §1

ERG = target: T3, ERG (Homo sapiens, UniProt P11308 1-479); details: protein: recombinant; tags: N-terminal GST; dsDNA, one strand shown
T3 sequence: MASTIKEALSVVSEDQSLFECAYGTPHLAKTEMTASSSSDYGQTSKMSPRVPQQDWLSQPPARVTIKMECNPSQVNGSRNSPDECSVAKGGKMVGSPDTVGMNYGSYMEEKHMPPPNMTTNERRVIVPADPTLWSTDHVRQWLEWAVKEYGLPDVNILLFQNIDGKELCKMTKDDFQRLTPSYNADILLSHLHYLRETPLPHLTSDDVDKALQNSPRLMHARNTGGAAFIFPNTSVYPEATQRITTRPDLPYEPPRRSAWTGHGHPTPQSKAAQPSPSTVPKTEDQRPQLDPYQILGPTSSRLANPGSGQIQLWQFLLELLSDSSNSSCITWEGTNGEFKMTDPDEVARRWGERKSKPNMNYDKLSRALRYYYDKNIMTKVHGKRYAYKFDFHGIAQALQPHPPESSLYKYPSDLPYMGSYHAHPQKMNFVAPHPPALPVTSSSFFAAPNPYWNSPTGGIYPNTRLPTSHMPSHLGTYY
Outline: as §1

ELF1 = ELF1 (Homo sapiens, UniProt P32519 1-619); details: protein: recombinant; tags: N-terminal GST; dsDNA, one strand shown
Chain of ELF1 (P32519 whole entry): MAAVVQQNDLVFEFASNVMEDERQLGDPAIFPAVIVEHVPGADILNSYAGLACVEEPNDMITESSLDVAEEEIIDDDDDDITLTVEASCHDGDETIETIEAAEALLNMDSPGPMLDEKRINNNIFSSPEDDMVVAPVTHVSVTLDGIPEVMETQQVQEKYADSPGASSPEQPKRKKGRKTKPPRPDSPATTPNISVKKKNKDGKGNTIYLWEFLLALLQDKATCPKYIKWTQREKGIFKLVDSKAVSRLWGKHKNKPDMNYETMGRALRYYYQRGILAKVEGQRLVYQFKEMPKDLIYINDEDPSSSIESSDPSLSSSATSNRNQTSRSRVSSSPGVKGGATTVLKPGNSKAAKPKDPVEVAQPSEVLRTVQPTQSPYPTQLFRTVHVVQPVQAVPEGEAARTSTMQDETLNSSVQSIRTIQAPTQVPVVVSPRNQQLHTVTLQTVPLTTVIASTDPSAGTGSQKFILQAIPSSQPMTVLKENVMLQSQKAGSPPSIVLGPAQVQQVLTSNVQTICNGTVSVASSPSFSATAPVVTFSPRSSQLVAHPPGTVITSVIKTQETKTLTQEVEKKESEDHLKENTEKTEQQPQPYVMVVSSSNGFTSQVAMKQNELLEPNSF
Outline: as §1

EHF = target: T4, EHF (Homo sapiens, UniProt Q9NZC4 1-300); details: protein: recombinant; tags: N-terminal GST; dsDNA, one strand shown
T4 sequence: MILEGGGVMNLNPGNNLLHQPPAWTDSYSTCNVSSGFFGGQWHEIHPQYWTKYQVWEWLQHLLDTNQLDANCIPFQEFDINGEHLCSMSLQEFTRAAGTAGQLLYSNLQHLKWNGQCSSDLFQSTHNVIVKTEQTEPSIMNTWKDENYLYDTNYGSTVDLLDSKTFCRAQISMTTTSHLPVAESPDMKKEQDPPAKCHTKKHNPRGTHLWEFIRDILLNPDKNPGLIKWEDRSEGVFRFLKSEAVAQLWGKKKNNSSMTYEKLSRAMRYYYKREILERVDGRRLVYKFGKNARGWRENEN
Outline: as §1

ELK3 = target: T5, ELK3 (Homo sapiens, UniProt P41970 1-407); details: protein: recombinant; tags: N-terminal GST; dsDNA, one strand shown
T5 sequence: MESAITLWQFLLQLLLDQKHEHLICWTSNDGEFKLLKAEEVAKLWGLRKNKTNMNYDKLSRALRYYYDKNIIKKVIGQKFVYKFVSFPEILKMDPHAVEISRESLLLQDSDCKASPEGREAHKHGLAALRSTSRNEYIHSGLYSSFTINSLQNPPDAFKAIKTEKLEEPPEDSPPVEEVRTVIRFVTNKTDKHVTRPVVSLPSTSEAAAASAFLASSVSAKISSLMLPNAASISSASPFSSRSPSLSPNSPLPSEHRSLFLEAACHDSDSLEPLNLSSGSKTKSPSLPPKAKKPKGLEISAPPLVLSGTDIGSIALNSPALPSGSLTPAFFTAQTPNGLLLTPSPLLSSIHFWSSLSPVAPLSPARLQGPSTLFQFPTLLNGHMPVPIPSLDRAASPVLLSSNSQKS
Outline: as §1

FEV = target: T6, FEV (Homo sapiens, UniProt Q99581 1-238); details: protein: recombinant; tags: N-terminal GST; dsDNA, one strand shown
T6 sequence: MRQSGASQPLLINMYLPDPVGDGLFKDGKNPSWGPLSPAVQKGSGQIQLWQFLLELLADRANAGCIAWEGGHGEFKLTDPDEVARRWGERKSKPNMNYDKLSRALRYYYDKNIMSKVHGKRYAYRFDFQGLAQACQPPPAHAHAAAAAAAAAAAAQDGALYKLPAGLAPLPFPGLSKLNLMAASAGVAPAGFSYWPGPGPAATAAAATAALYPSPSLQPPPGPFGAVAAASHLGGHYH
Outline: as §1

ETV5 = ETV5 (Homo sapiens, UniProt P41161 1-510); details: protein: recombinant; tags: N-terminal GST; dsDNA, one strand shown
Chain of ETV5 (P41161 whole entry): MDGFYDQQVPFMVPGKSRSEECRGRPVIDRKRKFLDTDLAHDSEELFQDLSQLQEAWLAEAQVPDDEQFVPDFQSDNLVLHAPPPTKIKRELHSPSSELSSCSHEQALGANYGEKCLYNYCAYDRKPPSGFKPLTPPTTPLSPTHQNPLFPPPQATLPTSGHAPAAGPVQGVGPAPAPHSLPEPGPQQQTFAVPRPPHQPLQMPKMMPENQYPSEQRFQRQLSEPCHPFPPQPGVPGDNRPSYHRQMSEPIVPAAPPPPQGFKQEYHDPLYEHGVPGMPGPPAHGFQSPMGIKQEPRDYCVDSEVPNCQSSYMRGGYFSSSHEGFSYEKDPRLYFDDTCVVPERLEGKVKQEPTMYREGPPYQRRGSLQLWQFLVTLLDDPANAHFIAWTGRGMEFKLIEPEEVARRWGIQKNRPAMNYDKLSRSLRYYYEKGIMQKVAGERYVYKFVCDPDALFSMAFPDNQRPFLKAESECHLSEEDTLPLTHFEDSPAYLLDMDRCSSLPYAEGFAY
Outline: as §1

HSF1 = HSF1 (Homo sapiens, UniProt Q00613 1-529); details: protein: recombinant; tags: N-terminal GST; chain copies: 3; dsDNA, one strand shown
Chain of HSF1 (Q00613 whole entry): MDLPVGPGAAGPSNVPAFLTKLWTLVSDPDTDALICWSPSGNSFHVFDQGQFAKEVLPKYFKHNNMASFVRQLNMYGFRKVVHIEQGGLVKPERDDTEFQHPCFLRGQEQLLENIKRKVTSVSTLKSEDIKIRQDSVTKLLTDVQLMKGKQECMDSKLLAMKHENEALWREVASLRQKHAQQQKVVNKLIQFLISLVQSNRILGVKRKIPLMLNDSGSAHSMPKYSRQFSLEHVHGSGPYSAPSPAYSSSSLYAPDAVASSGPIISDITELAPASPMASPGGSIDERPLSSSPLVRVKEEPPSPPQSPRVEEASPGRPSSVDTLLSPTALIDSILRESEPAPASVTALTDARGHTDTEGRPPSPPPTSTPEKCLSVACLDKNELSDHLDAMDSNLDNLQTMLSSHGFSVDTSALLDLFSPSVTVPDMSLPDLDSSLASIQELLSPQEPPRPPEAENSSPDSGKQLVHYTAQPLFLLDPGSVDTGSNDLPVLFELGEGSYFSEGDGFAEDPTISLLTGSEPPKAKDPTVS
Outline: as §1

ELF4 = ELF4 (Homo sapiens, UniProt Q99607 1-663); details: protein: recombinant; tags: N-terminal GST; dsDNA, one strand shown
Chain of ELF4 (Q99607 whole entry): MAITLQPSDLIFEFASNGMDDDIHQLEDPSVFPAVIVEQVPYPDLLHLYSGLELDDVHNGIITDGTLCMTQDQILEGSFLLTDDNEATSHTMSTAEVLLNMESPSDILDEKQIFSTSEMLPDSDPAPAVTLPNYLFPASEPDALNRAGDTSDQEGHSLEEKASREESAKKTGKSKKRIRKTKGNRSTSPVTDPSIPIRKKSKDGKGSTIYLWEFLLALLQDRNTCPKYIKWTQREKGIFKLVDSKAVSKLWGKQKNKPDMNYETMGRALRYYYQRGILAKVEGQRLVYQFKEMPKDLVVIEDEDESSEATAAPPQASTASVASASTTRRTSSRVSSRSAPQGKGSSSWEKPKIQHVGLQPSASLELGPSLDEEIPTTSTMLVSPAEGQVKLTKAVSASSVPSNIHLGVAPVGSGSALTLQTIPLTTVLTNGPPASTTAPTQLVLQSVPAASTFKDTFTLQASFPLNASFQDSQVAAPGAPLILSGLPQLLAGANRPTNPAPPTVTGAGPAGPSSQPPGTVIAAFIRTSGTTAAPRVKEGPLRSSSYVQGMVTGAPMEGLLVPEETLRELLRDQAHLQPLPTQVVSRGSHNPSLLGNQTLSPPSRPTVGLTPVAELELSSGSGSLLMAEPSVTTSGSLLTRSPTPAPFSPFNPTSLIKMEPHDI
Outline: as §1

ELK4 = target: T7, ELK4 (Homo sapiens, UniProt P28324-2 1-405); details: protein: recombinant; tags: N-terminal GST; dsDNA, one strand shown
T7 sequence: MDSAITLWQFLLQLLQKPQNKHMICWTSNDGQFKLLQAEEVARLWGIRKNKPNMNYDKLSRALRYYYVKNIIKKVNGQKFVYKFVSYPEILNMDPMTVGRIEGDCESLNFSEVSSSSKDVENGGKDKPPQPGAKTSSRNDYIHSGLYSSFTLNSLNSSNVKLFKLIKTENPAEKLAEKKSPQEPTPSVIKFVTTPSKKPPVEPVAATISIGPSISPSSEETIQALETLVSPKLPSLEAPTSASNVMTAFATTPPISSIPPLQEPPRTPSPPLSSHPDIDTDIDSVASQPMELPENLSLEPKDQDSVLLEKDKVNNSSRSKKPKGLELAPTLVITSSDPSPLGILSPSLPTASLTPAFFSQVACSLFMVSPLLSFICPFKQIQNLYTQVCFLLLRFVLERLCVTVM
Outline: as §1

CRX = CRX (Homo sapiens, UniProt O43186 1-299); details: protein: recombinant; tags: N-terminal GST; dsDNA, one strand shown
Chain of CRX (O43186 whole entry): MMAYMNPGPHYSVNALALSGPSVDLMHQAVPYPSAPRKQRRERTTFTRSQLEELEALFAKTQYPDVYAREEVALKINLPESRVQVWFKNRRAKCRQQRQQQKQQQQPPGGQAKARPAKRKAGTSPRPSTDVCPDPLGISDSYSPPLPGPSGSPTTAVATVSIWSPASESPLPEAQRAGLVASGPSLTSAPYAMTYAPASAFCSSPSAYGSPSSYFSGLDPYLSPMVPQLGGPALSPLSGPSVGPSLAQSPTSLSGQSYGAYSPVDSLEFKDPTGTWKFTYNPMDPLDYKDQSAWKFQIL
Outline: as §1

ETV1 = ETV1 (Homo sapiens, UniProt P50549 1-477); details: protein: recombinant; tags: N-terminal GST; dsDNA, one strand shown
Chain of ETV1 (P50549 whole entry): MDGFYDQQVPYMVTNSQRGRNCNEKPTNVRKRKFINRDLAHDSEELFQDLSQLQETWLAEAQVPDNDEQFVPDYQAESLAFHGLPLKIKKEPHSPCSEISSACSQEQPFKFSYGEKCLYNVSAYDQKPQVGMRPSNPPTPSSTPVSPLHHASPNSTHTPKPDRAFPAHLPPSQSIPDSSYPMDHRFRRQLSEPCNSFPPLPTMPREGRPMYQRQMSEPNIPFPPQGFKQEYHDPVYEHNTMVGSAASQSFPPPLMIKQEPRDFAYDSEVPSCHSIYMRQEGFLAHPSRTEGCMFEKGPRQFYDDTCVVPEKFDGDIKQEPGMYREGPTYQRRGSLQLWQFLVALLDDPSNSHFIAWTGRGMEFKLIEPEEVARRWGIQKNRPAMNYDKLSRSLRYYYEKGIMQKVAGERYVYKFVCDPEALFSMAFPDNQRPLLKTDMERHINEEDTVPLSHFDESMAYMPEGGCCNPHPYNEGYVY
Outline: as §1

ELK1 = target: T8, ELK1 (Homo sapiens, UniProt P19419 1-428); details: protein: recombinant; tags: N-terminal GST; dsDNA, one strand shown
T8 sequence: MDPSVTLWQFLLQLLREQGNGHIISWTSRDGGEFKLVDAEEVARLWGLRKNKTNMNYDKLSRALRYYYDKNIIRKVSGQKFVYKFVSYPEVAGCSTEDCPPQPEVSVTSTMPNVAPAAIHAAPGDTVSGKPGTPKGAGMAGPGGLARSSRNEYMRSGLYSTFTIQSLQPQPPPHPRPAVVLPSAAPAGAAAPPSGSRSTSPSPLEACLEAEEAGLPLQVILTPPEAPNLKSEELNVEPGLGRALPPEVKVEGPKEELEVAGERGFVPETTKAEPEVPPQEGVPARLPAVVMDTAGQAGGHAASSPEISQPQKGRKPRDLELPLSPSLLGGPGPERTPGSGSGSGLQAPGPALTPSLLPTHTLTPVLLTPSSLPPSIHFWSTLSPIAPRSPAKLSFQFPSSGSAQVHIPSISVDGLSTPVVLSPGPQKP
Outline: as §1

ETV2 = target: T9, ETV2 (Homo sapiens, UniProt O00321 1-342); details: protein: recombinant; tags: N-terminal GST; dsDNA, one strand shown
T9 sequence: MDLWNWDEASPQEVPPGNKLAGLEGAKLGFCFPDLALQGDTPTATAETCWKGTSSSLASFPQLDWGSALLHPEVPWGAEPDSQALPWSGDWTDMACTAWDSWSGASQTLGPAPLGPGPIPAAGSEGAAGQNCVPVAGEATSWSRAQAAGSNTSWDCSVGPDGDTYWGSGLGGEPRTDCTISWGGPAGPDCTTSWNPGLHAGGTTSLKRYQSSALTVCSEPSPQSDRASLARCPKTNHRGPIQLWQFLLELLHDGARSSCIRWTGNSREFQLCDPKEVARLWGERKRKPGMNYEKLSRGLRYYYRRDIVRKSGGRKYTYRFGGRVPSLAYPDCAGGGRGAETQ
Outline: as §1

ELF3 = target: T10, ELF3 (Homo sapiens, UniProt P78545 1-371); details: protein: recombinant; tags: N-terminal GST; dsDNA, one strand shown
T10 sequence: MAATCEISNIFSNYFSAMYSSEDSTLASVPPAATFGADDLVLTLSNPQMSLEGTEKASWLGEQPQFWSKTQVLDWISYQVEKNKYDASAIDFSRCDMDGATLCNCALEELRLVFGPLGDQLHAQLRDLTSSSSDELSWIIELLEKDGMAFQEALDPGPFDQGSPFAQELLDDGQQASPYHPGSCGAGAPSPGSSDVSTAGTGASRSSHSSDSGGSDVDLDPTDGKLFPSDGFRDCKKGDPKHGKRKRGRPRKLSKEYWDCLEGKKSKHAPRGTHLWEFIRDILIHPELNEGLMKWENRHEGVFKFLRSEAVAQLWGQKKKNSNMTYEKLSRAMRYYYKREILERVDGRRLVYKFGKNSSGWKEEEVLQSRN
Outline: as §1

Row | Sequence | binding signal (FLI1) | binding signal (GABPA) | binding signal (ERG) | binding signal (ELF1) | binding signal (EHF) | binding signal (ELK3) | binding signal (FEV) | binding signal (ETV5) | binding signal (HSF1) | binding signal (ELF4) | binding signal (ELK4) | binding signal (CRX) | binding signal (ETV1) | binding signal (ELK1) | binding signal (ETV2) | binding signal (ELF3)
1 | AGGGCT | 1.03 fold enrichment (6-mer frequency, TF over GST control) | 1.05 fold enrichment (6-mer frequency, TF over GST control) | 1.07 fold enrichment (6-mer frequency, TF over GST control) | 1.01 fold enrichment (6-mer frequency, TF over GST control) | 1.04 fold enrichment (6-mer frequency, TF over GST control) | 1.08 fold enrichment (6-mer frequency, TF over GST control) | 1.03 fold enrichment (6-mer frequency, TF over GST control) | 1.06 fold enrichment (6-mer frequency, TF over GST control) | 1.03 fold enrichment (6-mer frequency, TF over GST control) | 1.07 fold enrichment (6-mer frequency, TF over GST control) | 1.02 fold enrichment (6-mer frequency, TF over GST control) | 1.26 fold enrichment (6-mer frequency, TF over GST control) | 1.11 fold enrichment (6-mer frequency, TF over GST control) | – | – | –
2 | GAACCA | 1.02 fold enrichment (6-mer frequency, TF over GST control) | 1.05 fold enrichment (6-mer frequency, TF over GST control) | – | 1.05 fold enrichment (6-mer frequency, TF over GST control) | 1.08 fold enrichment (6-mer frequency, TF over GST control) | – | – | 1.02 fold enrichment (6-mer frequency, TF over GST control) | 1.03 fold enrichment (6-mer frequency, TF over GST control) | 1.02 fold enrichment (6-mer frequency, TF over GST control) | 1.06 fold enrichment (6-mer frequency, TF over GST control) | – | 1 fold enrichment (6-mer frequency, TF over GST control) | 1.05 fold enrichment (6-mer frequency, TF over GST control) | 1.02 fold enrichment (6-mer frequency, TF over GST control) | 1.09 fold enrichment (6-mer frequency, TF over GST control)
